From PubChem BioAssay (Tox21) come the findings set out here.

Records with an inconclusive call do not appear. Entries that show only a call come without a potency. The source made the active and inactive calls. Calls follow the shape of the full dose curve.

This test is described as follows: p53 small molecule agonists, cell-based qHTS assay with rat liver microsomes (AID 1963578). As to conditions: HCT-116 p53RE-bla, beta-lactamase ratio, 16 h; series mostly up to 66 µM. The text has this: U.S. Tox21 Program National Center for Advancing Translational Sciences [NCATS] Division of Preclinical Innovation [DPI] U.S. Environmental Protection Agency [EPA] National Institutes of Environmental Health Sciences [NIEHS] National Toxicology Program [NTP] U.S. Food and Drug Administration [FDA] Tox21 Assay Overview: p53, a tumor suppressor protein, is activated following cellular insult, including DNA damage and other cellular stresses. The activation of p53 regulates cell fate by inducing DNA repair, cell cycle arrest, apoptosis, or cellular senescence. The activation of p53, therefore, is a good indicator of DNA damage and other cellular stresses. […] The activation of the reporter gene under culture conditions can be detected by fluorescence intensity. This cell line was used to screen the Tox21 10K compound library in the condition of presence of rat liver microsomes and to identify agonists that activate the p53 signaling pathway after in vitro metabolic activation (Ooka et al., Archive of Toxicology 96:1975-1987, 2022).
Tox21 Assay Protocol Summary: The p53RE-bla cells were dispensed at 4,000cells/3ul/well in 1536-well black-clear bottom plates. After the assay plates were incubated at 37 C, 5% CO2 incubator for 5 hours, 23 nL of compounds dissolved in DMSO, positive controls or DMSO only was transferred to the assay plate. Following compound addition, 3 uL of rat liver microsomes (Molecular Toxicology, Boone, NC) at final concentration of 0.5 mg/mL and 1uL of Beta-Nicotinamide adenine dinucleotide 2-phosphate (NADPH) at final concentration of 0.5 mg/mL were transferred to the assay plate. The plates were incubated at 37 C for 16 hours. 1 uL of LiveBLAzer detection mixture was added to each well and the plates were incubated at room temperature in the dark for 2 h.
In the case of `C1COCCN1`, the Potency entry was “inactive”. The entry for `C[C@H]1C[C@@H]2[C@H]([C@@H](O)C[C@@]3(C)[C@H]2CC[C@]3(O)C(=O)CO)[C@@]2(C)C=CC(=O)C=C12` is “inactive”; for `Cc1cc(=O)[nH]c(C(C)C)n1` it is “inactive”; for `CCN=c1cc2oc3cc(NCC)c(C)cc3c(-c3ccccc3C(=O)OCC)c-2cc1C` it is “inactive”.

With `O=C(O)CCCCCCCCC(=O)O`, the Potency result is “inactive”.

Consider `C/C=C/c1ccc(O)c(OC)c1`, for which the Potency entry is “inactive”.

For `CCCOC(=O)c1ccccc1`, the Potency entry is “inactive”.

`CC(=O)Oc1ccc(C(c2ccc(OC(C)=O)cc2)c2ccccn2)cc1`: the Potency entry was “inactive”. For `CC(=O)NS(=O)(=O)c1ccc(N)cc1` the value was “inactive”; for `Cc1cccc(C(=O)O)c1`, “inactive”; for `C=C(C)C(=O)O[C@H]1C[C@@H]2CC[C@@]1(C)C2(C)C`, “inactive”.

In the case of `CC/C(C)=N/O`, the Potency result was “inactive”. `CC1(C)[C@@H](O[C@H]2O[C@H](C(=O)O)[C@@H](O)[C@H](O)[C@H]2O[C@@H]2O[C@H](C(=O)O)[C@@H](O)[C@H](O)[C@H]2O)CC[C@]2(C)[C@H]3C(=O)C=C4[C@@H]5C[C@@](C)(C(=O)O)CC[C@]5(C)CC[C@@]4(C)[C@]3(C)CC[C@@H]12`: the Potency result is “inactive”. `C#C[C@]1(O)CC[C@H]2[C@@H]3CCC4=CC(=O)CC[C@@H]4[C@H]3CC[C@@]21CC`: the Potency result is “inactive”.

Consider `O=c1[nH]c(=O)n([C@H]2C[C@H](O)[C@@H](CO)O2)cc1Br`, for which the Potency result was “inactive”. With `CN1C(=O)CC[C@H]1c1cccnc1`, the Potency entry was “inactive”. Regarding `C=CC(=O)OCCOCCOCCOCCOC(=O)C=C`, the Potency entry is “inactive”. As for `CCCCC(CC)COC(=O)/C=C\C(=O)OCC(CC)CCCC` (stereo not given), the Potency entry was “inactive”. For `CCCCCCCCC` the value was “inactive”; for `NCCOCCO`, “inactive”. Regarding `NC(=O)c1ccccc1O`, the Potency entry was “inactive”. Take `O=C(O)c1ccccc1Nc1cccc(C(F)(F)F)c1`: the Potency entry was “inactive”. For the compound `C=C[Si](OCCOC)(OCCOC)OCCOC`, the Potency result was “inactive”. For `C=C(C)C(=O)OCCCCCC` the value was “inactive”; for `CCCC(C)=O`, “inactive”; for `O=C(O)C1=NN(c2ccc(S(=O)(=O)O)cc2)C(=O)C1`, “inactive”. Consider `Oc1ccc(O)cc1`, for which the Potency result was “inactive”. As to `NC(N)=Nc1nc(CSCC/C(N)=N/S(N)(=O)=O)cs1`, the Potency result was “inactive”. With `Cc1ccc(O)c(-n2nc3ccccc3n2)c1`, the Potency entry is “inactive”.

`OC(CCl)CCl`: the Potency entry was “inactive”. Turning to `C=CCNCC=C`, the Potency entry was “inactive”. Consider `Cc1ccncc1`, for which the Potency entry is “inactive”. For the compound `COc1ccc([N+](=O)[O-])cc1N`, the Potency result was “inactive”. For the compound `CCCOC(=O)c1cc(O)c(O)c(O)c1`, the Potency result was “inactive”. For `O=S(=O)(O)c1ccc(O)cc1` the value was “inactive”; for `NC(=O)NC1NC(=O)NC1=O` (stereo not given), “inactive”.

Consider `OCCOCCN1CCN(C(c2ccccc2)c2ccc(Cl)cc2)CC1` (stereo not given), for which the Potency entry is “inactive”. For the compound `O=C1O[C@H]([C@H](O)CO)C(O)=C1O`, the Potency entry is “inactive”.

With `C#C[C@]1(O)CC[C@H]2[C@@H]3CCC4=Cc5oncc5C[C@]4(C)[C@H]3CC[C@@]21C`, the Potency result was “inactive”. As to `C=C(C)C(=O)Nc1ccc(Cl)c(Cl)c1`, the Potency entry is “inactive”.
